Measured values published in PubChem BioAssay AID1159580 (chemical genetic matrix, 2015).
Hit rate of the full screen: of about 5,500 compounds, about 2,000 (36%) were called active. Inconclusive results (about 18%) are left out. No stated cut-off is given here; in the data, active means normalized growth mostly below about 0.91 (no sharp cut-off); inconclusive means no clear call, values can overlap the other calls; inactive means mostly above about 0.92. The list shows a part of the results.

Experiment: chemical genetic growth profiling, strain panel (AID 1159580);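 further: tested at 20 µM; growth read once vehicle control cultures reached saturation at 30 °C; 1 = growth at the plate median or of vehicle wells; lower values mean less growth of the strain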
Conditions: growth OD

Measured: normalized growth

CC(=O)OC1CCC2(C)C(CC(OC(C)=O)C3(C)C4=CC(=O)OC(c5ccoc5)C4(C)CCC23)C1(C)C (stereo unspecified)
inactive: S. cerevisiae deletion strains, locus YAL013W, strain DEP1, active compounds read low 0.989 | S. cerevisiae deletion strains, locus YBR021W, strain FUR4, active compounds read low 1.02 | S. cerevisiae deletion strains, locus YBR229C, strain ROT2, active compounds read low 1 | S. cerevisiae deletion strains, locus YCL029C, strain bik1, active compounds read low 0.995 | S. cerevisiae deletion strains, locus YDL035C, strain GPR1, active compounds read low 0.972 | S. cerevisiae deletion strains, locus YDL074C, strain BRE1, active compounds read low 0.791 | S. cerevisiae deletion strains, locus YDL101C, strain DUN1, active compounds read low 0.995 | S. cerevisiae deletion strains, locus YDL134C, strain PPH21, active compounds read low 0.989 | S. cerevisiae deletion strains, locus YDL185W, strain tfp1, active compounds read low 0.963 | S. cerevisiae deletion strains, locus YDL192W, strain arf1, active compounds read low 0.998 | S. cerevisiae deletion strains, locus YDR101C, strain arx1, active compounds read low 1.01 | S. cerevisiae deletion strains, locus YDR150W, strain NUM1, active compounds read low 0.98 | S. cerevisiae deletion strains, locus YDR162C, strain NBP2, active compounds read low 1.01 | S. cerevisiae deletion strains, locus YDR318W, strain mcm21, active compounds read low 0.992 | S. cerevisiae deletion strains, locus YDR388W, active compounds read low 1 | S. cerevisiae deletion strains, locus YDR502C, strain sam2, active compounds read low 1.01 | S. cerevisiae deletion strains, locus YEL061C, strain CIN8, active compounds read low 1.01 | S. cerevisiae deletion strains, locus YER110C, active compounds read low 1 | S. cerevisiae deletion strains, locus YER155C, strain BEM2, active compounds read low 0.997 | S. cerevisiae deletion strains, locus YER167W, strain BCK2, active compounds read low 0.994 | S. cerevisiae deletion strains, locus YGL078C, strain dbp3, active compounds read low 0.993 | S. cerevisiae deletion strains, locus YGL086W, strain mad1, active compounds read low 0.969 | S. cerevisiae deletion strains, locus YGL248W, strain PDE1, active compounds read low 1.01 | S. cerevisiae deletion strains, locus YGR078C, strain PAC10, active compounds read low 0.948 | S. cerevisiae deletion strains, locus YGR135W, strain pre9, active compounds read low 1.04 | S. cerevisiae deletion strains, locus YGR229C, strain SMI1, active compounds read low 0.986 | S. cerevisiae deletion strains, locus YGR252W, strain gcn5, active compounds read low 0.961 | S. cerevisiae deletion strains, locus YHR030C, strain SLT2, active compounds read low 0.998 | S. cerevisiae deletion strains, locus YHR079C, strain IRE1 (second series), active compounds read low 0.972 | S. cerevisiae deletion strains, locus YHR094C, strain hxt1, active compounds read low 0.989 | S. cerevisiae deletion strains, locus YHR129C, strain ARP1, active compounds read low 1 | S. cerevisiae deletion strains, locus YHR200W, strain rpn10, active compounds read low 1 | S. cerevisiae deletion strains, locus YIL066C, strain RNR3, active compounds read low 0.973 | S. cerevisiae deletion strains, locus YIL073C, strain SPO22, active compounds read low 0.882 | S. cerevisiae deletion strains, locus YIL125W, strain kgd1, active compounds read low 1 | S. cerevisiae deletion strains, locus YIR030C, strain dcg1, active compounds read low 1 | S. cerevisiae deletion strains, locus YJL095W, strain BCK1, active compounds read low 1.01 | S. cerevisiae deletion strains, locus YJL134W, strain LCB3, active compounds read low 1 | S. cerevisiae deletion strains, locus YJL168C, strain set2, active compounds read low 1 | S. cerevisiae deletion strains, locus YJL187C, strain SWE1 (second series), active compounds read low 0.994 | S. cerevisiae deletion strains, locus YJR043C, strain POL32, active compounds read low 0.997 | S. cerevisiae deletion strains, locus YJR075W, strain HOC1, active compounds read low 1.01 | S. cerevisiae deletion strains, locus YKL009W, strain mrt4, active compounds read low 0.988 | S. cerevisiae deletion strains, locus YKL068W, active compounds read low 0.982 | S. cerevisiae deletion strains, locus YKL085W, strain MDH1 (second series), active compounds read low 0.994 | S. cerevisiae deletion strains, locus YKL085W, strain MDH1, active compounds read low 0.994 | S. cerevisiae deletion strains, locus YKL190W, strain CNB1, active compounds read low 0.977 | S. cerevisiae deletion strains, locus YKR001C, strain vps1, active compounds read low 0.974 | S. cerevisiae deletion strains, locus YLR039C, strain RIC1, active compounds read low 0.986 | S. cerevisiae deletion strains, locus YLR058C, strain SHM2, active compounds read low 0.989 | S. cerevisiae deletion strains, locus YLR102C, strain apc9, active compounds read low 0.995 | S. cerevisiae deletion strains, locus YLR262C, strain YPT6, active compounds read low 0.954 | S. cerevisiae deletion strains, locus YLR268W, strain sec22, active compounds read low 1.03 | S. cerevisiae deletion strains, locus YLR330W, strain CHS5, active compounds read low 0.995 | S. cerevisiae deletion strains, locus YLR342W, strain FKS1 (second series), active compounds read low 0.996 | S. cerevisiae deletion strains, locus YLR371W, strain rom2, active compounds read low 0.983 | S. cerevisiae deletion strains, locus YLR418C, strain cdc73, active compounds read low 1.01 | S. cerevisiae deletion strains, locus YML016C, strain PPZ1, active compounds read low 1 | S. cerevisiae deletion strains, locus YML032C, strain rad52, active compounds read low 0.986 | S. cerevisiae deletion strains, locus YML124C, strain tub3, active compounds read low 1 | S. cerevisiae deletion strains, locus YMR078C, strain ctf18, active compounds read low 1 | S. cerevisiae deletion strains, locus YMR223W, strain ubp8, active compounds read low 0.99 | S. cerevisiae deletion strains, locus YMR263W, strain SAP30, active compounds read low 0.982 | S. cerevisiae deletion strains, locus YMR307W, strain GAS1, active compounds read low 0.924 | S. cerevisiae deletion strains, locus YNL067W, strain RPL9B, active compounds read low 0.99 | S. cerevisiae deletion strains, locus YNL128W, strain TEP1, active compounds read low 1 | S. cerevisiae deletion strains, locus YNL153C, strain GIM3, active compounds read low 0.989 | S. cerevisiae deletion strains, locus YNL233W, strain BNI4, active compounds read low 1 | S. cerevisiae deletion strains, locus YNL250W, strain rad50, active compounds read low 0.985 | S. cerevisiae deletion strains, locus YNL271C, strain bni1, active compounds read low 1 | S. cerevisiae deletion strains, locus YNL298W, strain CLA4, active compounds read low 1.01 | S. cerevisiae deletion strains, locus YNL307C, strain MCK1, active compounds read low 0.995 | S. cerevisiae deletion strains, locus YNL322C, strain KRE1, active compounds read low 0.992 | S. cerevisiae deletion strains, locus YNR052C, strain pop2, active compounds read low 0.999 | S. cerevisiae deletion strains, locus YOL006C, strain TOP1, active compounds read low 0.937 | S. cerevisiae deletion strains, locus YOL012C, strain htz1 1.25 | S. cerevisiae deletion strains, locus YOL147C, strain pex11, active compounds read low 0.995 | S. cerevisiae deletion strains, locus YOR061W, strain CKA2, active compounds read low 0.996 | S. cerevisiae deletion strains, locus YOR069W, strain VPS5, active compounds read low 0.998 | S. cerevisiae deletion strains, locus YOR136W, strain idh2, active compounds read low 1 | S. cerevisiae deletion strains, locus YOR144C, strain elg1, active compounds read low 0.994 | S. cerevisiae deletion strains, locus YOR184W, strain ser1, active compounds read low 0.976 | S. cerevisiae deletion strains, locus YOR316C, strain cot1, active compounds read low 1 | S. cerevisiae deletion strains, locus YPL055C, strain LGE1, active compounds read low 0.908 | S. cerevisiae deletion strains, locus YPL241C, strain CIN2, active compounds read low 0.987 | S. cerevisiae deletion strains, locus YPR119W, strain clb2, active compounds read low 1 | S. cerevisiae deletion strains, locus YPR141C, strain kar3, active compounds read low 0.998 | S. cerevisiae deletion strains, locus YPR163C, strain tif3, active compounds read low 0.999 | S. cerevisiae deletion strains, locus YPR167C, strain met16, active compounds read low 1 | S. cerevisiae deletion strains, strain wtn01, active compounds read low 0.999 | S. cerevisiae strains, strain wild type, active compounds read low 0.996
